We go through five sequences from paper PMC11006913.

Holding throughout (assay): PBM; 200 nM protein, PBS
Common to all, as to settings: dsDNA, one strand shown

The target of test [1] is T1, PAX4 (Homo sapiens, UniProt O43316 9-242, R200K).
T1 sequence: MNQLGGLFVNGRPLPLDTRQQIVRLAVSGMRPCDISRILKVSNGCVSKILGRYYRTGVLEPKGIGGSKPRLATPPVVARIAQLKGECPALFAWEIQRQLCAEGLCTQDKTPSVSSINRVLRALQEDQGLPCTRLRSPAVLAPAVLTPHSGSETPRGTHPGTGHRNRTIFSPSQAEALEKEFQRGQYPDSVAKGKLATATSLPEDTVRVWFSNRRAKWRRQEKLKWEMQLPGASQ

The target of test [2] is T2, PAX4 (Homo sapiens, UniProt O43316 9-242).
T2 sequence: T1 sequence with K192R

The target of test [3] is T3, PAX4 (Homo sapiens, UniProt O43316 9-242, R200Q).
T3 sequence: T1 sequence with K192Q

The target of test [4] is T4, PAX4 (Homo sapiens, UniProt O43316 9-242, F177V).
T4 sequence: T1 sequence with F169V, K192R

Test [5] addresses HOXA2 (Homo sapiens, UniProt O43364 129-215, R185T).
In test [6] the target is ALX3 (Homo sapiens, UniProt O95076 139-225, N203Q).
Test [7] deals with T5, NKX2-6 (Homo sapiens, UniProt A6NCS4 118-204).
T5 sequence: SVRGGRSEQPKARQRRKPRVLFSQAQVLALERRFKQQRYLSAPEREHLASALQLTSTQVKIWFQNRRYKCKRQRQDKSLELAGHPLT

Test [8] deals with HOXA2 (Homo sapiens, UniProt O43364 129-215, R185K).
The target in test [9] is ALX3 (Homo sapiens, UniProt O95076 139-225).
Test [10] addresses T6, PAX4 (Homo sapiens, UniProt O43316 9-242, F177Y).
T6 sequence: T1 sequence with F169Y, K192R

In test [11] the target is ALX3 (Homo sapiens, UniProt O95076 139-225, L168Q).
Test [12] has as its target T7, NKX2-6 (Homo sapiens, UniProt A6NCS4 118-204, F151L).
T7 sequence: T5 sequence with F34L

Test [13] concerns the target ALX3 (Homo sapiens, UniProt O95076 139-225, L168V).
Test [14] concerns the target T8, PAX4 (Homo sapiens, UniProt O43316 9-242, R227W).
T8 sequence: T1 sequence with K192R, R219W

Test [15] concerns the target HOXA2 (Homo sapiens, UniProt O43364 129-215, Y150S).
In test [16] the target is ALX3 (Homo sapiens, UniProt O95076 139-225, N203S).
Test [17] deals with HOXA2 (Homo sapiens, UniProt O43364 129-215).
Test [18] addresses HOXD13 (Homo sapiens, UniProt P35453 263-343, T313R).
The target of test [19] is HOXD13 (Homo sapiens, UniProt P35453 263-343).
Test [20] has as its target HOXD13 (Homo sapiens, UniProt P35453 263-343, T313A).
Test [21] deals with MSX2 (Homo sapiens, UniProt P35548 130-214, R199I).
For test [22], the target named is MSX2 (Homo sapiens, UniProt P35548 130-214).
The target of test [23] is MSX2 (Homo sapiens, UniProt P35548 130-214, F161Y).

Changes are numbered by the printed parent chain.

Chain of HOXA2 (Homo sapiens, UniProt O43364 129-215, R185T) (O43364 129-215 R185T): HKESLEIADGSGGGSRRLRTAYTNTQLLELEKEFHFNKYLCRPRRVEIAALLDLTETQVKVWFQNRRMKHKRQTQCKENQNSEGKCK
Chain of HOXA2 (Homo sapiens, UniProt O43364 129-215) (O43364 129-215): as the sequence (O43364 129-215 R185T) above, with T57R counted along it
Chain of ALX3 (Homo sapiens, UniProt O95076 139-225, N203S) (O95076 139-225 N203S): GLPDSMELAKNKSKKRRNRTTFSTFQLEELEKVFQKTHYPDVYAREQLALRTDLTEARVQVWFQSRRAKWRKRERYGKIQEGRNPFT
Chain of ALX3 (Homo sapiens, UniProt O95076 139-225, N203Q) (O95076 139-225 N203Q): as the sequence (O95076 139-225 N203S) above, with S65Q counted along it
Chain of ALX3 (Homo sapiens, UniProt O95076 139-225, L168V) (O95076 139-225 L168V): as the sequence (O95076 139-225 N203S) above, with L30V, S65N counted along it
Chain of HOXA2 (Homo sapiens, UniProt O43364 129-215, R185K) (O43364 129-215 R185K): as the sequence (O43364 129-215 R185T) above, with T57K counted along it
Chain of HOXA2 (Homo sapiens, UniProt O43364 129-215, Y150S) (O43364 129-215 Y150S): as the sequence (O43364 129-215 R185T) above, with Y22S, T57R counted along it
Chain of ALX3 (Homo sapiens, UniProt O95076 139-225) (O95076 139-225): as the sequence (O95076 139-225 N203S) above, with S65N counted along it
Chain of ALX3 (Homo sapiens, UniProt O95076 139-225, L168Q) (O95076 139-225 L168Q): as the sequence (O95076 139-225 N203S) above, with L30Q, S65N counted along it
Chain of MSX2 (Homo sapiens, UniProt P35548 130-214, F161Y) (P35548 130-214 F161Y): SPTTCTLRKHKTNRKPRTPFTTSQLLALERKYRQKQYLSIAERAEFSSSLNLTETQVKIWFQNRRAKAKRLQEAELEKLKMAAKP
Chain of HOXD13 (Homo sapiens, UniProt P35453 263-343, T313A) (P35453 263-343 T313A): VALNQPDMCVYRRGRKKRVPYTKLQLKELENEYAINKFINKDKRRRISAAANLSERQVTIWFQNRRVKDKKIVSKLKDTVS
Chain of HOXD13 (Homo sapiens, UniProt P35453 263-343, T313R) (P35453 263-343 T313R): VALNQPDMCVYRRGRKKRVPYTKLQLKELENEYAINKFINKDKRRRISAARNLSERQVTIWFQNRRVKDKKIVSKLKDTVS
Chain of MSX2 (Homo sapiens, UniProt P35548 130-214, R199I) (P35548 130-214 R199I): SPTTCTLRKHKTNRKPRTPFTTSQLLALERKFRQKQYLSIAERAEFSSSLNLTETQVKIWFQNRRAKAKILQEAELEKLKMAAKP
Chain of HOXD13 (Homo sapiens, UniProt P35453 263-343) (P35453 263-343): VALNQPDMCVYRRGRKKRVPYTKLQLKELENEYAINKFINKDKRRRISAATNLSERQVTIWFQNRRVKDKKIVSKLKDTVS
Chain of MSX2 (Homo sapiens, UniProt P35548 130-214) (P35548 130-214): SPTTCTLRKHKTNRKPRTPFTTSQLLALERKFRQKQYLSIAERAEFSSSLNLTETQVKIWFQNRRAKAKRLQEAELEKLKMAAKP

Consider GTGTAATA, for which the binding signal was 10.9 upbm affinity estimate (log intensity, higher = more binding, comparable within an allelic series) with PAX4 [1]; 11.1 upbm affinity estimate (log intensity, higher = more binding, comparable within an allelic series) with PAX4 [2]; 10.8 upbm affinity estimate (log intensity, higher = more binding, comparable within an allelic series) in the test with PAX4 [3]; 10.4 upbm affinity estimate (log intensity, higher = more binding, comparable within an allelic series) with PAX4 [4].
As to GCCTGTCC, the binding signal with PAX4 [1] is 9.34 upbm affinity estimate (log intensity, higher = more binding, comparable within an allelic series); with PAX4 [2], 9.22 upbm affinity estimate (log intensity, higher = more binding, comparable within an allelic series); with HOXA2 [5] it was 7.41 upbm affinity estimate (log intensity, higher = more binding, comparable within an allelic series); in the test with ALX3 [6] it was 7.8 upbm affinity estimate (log intensity, higher = more binding, comparable within an allelic series); with NKX2-6 [7], 9.8 upbm affinity estimate (log intensity, higher = more binding, comparable within an allelic series); in the test with PAX4 [3], 9.44 upbm affinity estimate (log intensity, higher = more binding, comparable within an allelic series). Also, the binding signal was 10.4 upbm affinity estimate (log intensity, higher = more binding, comparable within an allelic series) with HOXA2 [8]; 9.3 upbm affinity estimate (log intensity, higher = more binding, comparable within an allelic series) with PAX4 [4]; 7.73 upbm affinity estimate (log intensity, higher = more binding, comparable within an allelic series) with ALX3 [9]; 9.34 upbm affinity estimate (log intensity, higher = more binding, comparable within an allelic series) in the test with PAX4 [10]; 7.77 upbm affinity estimate (log intensity, higher = more binding, comparable within an allelic series) with ALX3 [11]; 9.38 upbm affinity estimate (log intensity, higher = more binding, comparable within an allelic series) in the test with NKX2-6 [12]. For the same sequence, the binding signal was 7.73 upbm affinity estimate (log intensity, higher = more binding, comparable within an allelic series) in the test with ALX3 [13]; 9.36 upbm affinity estimate (log intensity, higher = more binding, comparable within an allelic series) with PAX4 [14]; 10.4 upbm affinity estimate (log intensity, higher = more binding, comparable within an allelic series) with HOXA2 [15]; 7.78 upbm affinity estimate (log intensity, higher = more binding, comparable within an allelic series) in the test with ALX3 [16]; 7.48 upbm affinity estimate (log intensity, higher = more binding, comparable within an allelic series) with HOXA2 [17].
As to CGGCTTTC, the binding signal with PAX4 [1] was 9.21 upbm affinity estimate (log intensity, higher = more binding, comparable within an allelic series); with PAX4 [2], 9.26 upbm affinity estimate (log intensity, higher = more binding, comparable within an allelic series); in the test with HOXD13 [18], 9.51 upbm affinity estimate (log intensity, higher = more binding, comparable within an allelic series); with PAX4 [3], 9.27 upbm affinity estimate (log intensity, higher = more binding, comparable within an allelic series); with HOXD13 [19], 9.48 upbm affinity estimate (log intensity, higher = more binding, comparable within an allelic series); in the test with PAX4 [4], 9.3 upbm affinity estimate (log intensity, higher = more binding, comparable within an allelic series). In addition, the binding signal with PAX4 [10] is 9.24 upbm affinity estimate (log intensity, higher = more binding, comparable within an allelic series); with HOXD13 [20], 9.54 upbm affinity estimate (log intensity, higher = more binding, comparable within an allelic series); in the test with PAX4 [14] it was 9.29 upbm affinity estimate (log intensity, higher = more binding, comparable within an allelic series).
In the case of AGGGGGCC, the binding signal with PAX4 [1] is 8.96 upbm affinity estimate (log intensity, higher = more binding, comparable within an allelic series); with PAX4 [2], 9.02 upbm affinity estimate (log intensity, higher = more binding, comparable within an allelic series); in the test with HOXA2 [5], 7.23 upbm affinity estimate (log intensity, higher = more binding, comparable within an allelic series); with MSX2 [21] it was 9.51 upbm affinity estimate (log intensity, higher = more binding, comparable within an allelic series); with PAX4 [3], 9.05 upbm affinity estimate (log intensity, higher = more binding, comparable within an allelic series); with HOXA2 [8], 10.2 upbm affinity estimate (log intensity, higher = more binding, comparable within an allelic series). In addition, the binding signal is 9.04 upbm affinity estimate (log intensity, higher = more binding, comparable within an allelic series) in the test with PAX4 [4]; 9.64 upbm affinity estimate (log intensity, higher = more binding, comparable within an allelic series) with MSX2 [22]; 9.04 upbm affinity estimate (log intensity, higher = more binding, comparable within an allelic series) with PAX4 [10]; 9.59 upbm affinity estimate (log intensity, higher = more binding, comparable within an allelic series) with MSX2 [23]; 9.1 upbm affinity estimate (log intensity, higher = more binding, comparable within an allelic series) with PAX4 [14]; 10.2 upbm affinity estimate (log intensity, higher = more binding, comparable within an allelic series) in the test with HOXA2 [15]. For the same sequence, in the test with HOXA2 [17], the binding signal was 7.17 upbm affinity estimate (log intensity, higher = more binding, comparable within an allelic series).
As to CCAGGGGG, the binding signal in the test with PAX4 [1] was 9.05 upbm affinity estimate (log intensity, higher = more binding, comparable within an allelic series); with PAX4 [2] it was 9.19 upbm affinity estimate (log intensity, higher = more binding, comparable within an allelic series); with ALX3 [6], 7.64 upbm affinity estimate (log intensity, higher = more binding, comparable within an allelic series); with PAX4 [3], 9.12 upbm affinity estimate (log intensity, higher = more binding, comparable within an allelic series); with PAX4 [4] it was 9.04 upbm affinity estimate (log intensity, higher = more binding, comparable within an allelic series); in the test with ALX3 [9] it was 7.54 upbm affinity estimate (log intensity, higher = more binding, comparable within an allelic series). Also, the binding signal was 9.08 upbm affinity estimate (log intensity, higher = more binding, comparable within an allelic series) in the test with PAX4 [10]; 7.58 upbm affinity estimate (log intensity, higher = more binding, comparable within an allelic series) with ALX3 [11]; 7.54 upbm affinity estimate (log intensity, higher = more binding, comparable within an allelic series) in the test with ALX3 [13]; 9.06 upbm affinity estimate (log intensity, higher = more binding, comparable within an allelic series) with PAX4 [14]; 7.57 upbm affinity estimate (log intensity, higher = more binding, comparable within an allelic series) with ALX3 [16].
